Source: PubChem BioAssay AID1159580 (chemical genetic matrix, 2015)
Values joined by “and” are separate entries in the source; they are usually repeats but may differ in a detail not shown here. Equal entries are not always repeated. The campaign covered roughly 5,500 compounds. About 2,000 (36%) were called active. Inconclusive results (about 18%) are left out. No stated cut-off is given here; in the data, active means normalized growth mostly below about 0.91 (no sharp cut-off); inconclusive means no clear call, values can overlap the other calls; inactive means mostly above about 0.92. This is one part of the list.

Experiment: chemical genetic growth profiling, strain panel (AID 1159580);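 further: tested at 20 µM; growth read once vehicle control cultures reached saturation at 30 °C; 1 = growth at the plate median or of vehicle wells; lower values mean less growth of the strain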
Details: S. cerevisiae deletion strains, growth OD

Measured: normalized growth

COc1c(O)cc(O)cc1O
inactive: locus YAL021C, strain ccr4, active compounds read low 1.01 | locus YAL026C, strain drs2, active compounds read low 1.02 | locus YAL030W, strain snc1, active compounds read low 0.999 | locus YBL061C, strain skt5, active compounds read low 0.996 | locus YBR009C, strain hhf1, active compounds read low 1.02 | locus YBR021W, strain FUR4, active compounds read low 0.985 | locus YBR023C, strain chs3, active compounds read low 1.01 | locus YBR171W, strain sec66, active compounds read low 0.994 | locus YBR229C, strain ROT2, active compounds read low 1 | locus YBR231C, strain swc5, active compounds read low 1.01 | locus YBR279W, strain paf1, active compounds read low 1 | locus YCL011C, strain gbp2, active compounds read low 1.01 | locus YCL016C, strain dcc1, active compounds read low 1.01 | locus YCL029C, strain bik1, active compounds read low 1.02 | locus YCL061C, strain MRC1, active compounds read low 1 | locus YCL069W, strain vba3, active compounds read low 1 | locus YCR088W, strain abp1, active compounds read low 0.992 | locus YDL005C, strain med2, active compounds read low 0.983 | locus YDL035C, strain GPR1, active compounds read low 1.07 | locus YDL040C, strain nat1, active compounds read low 0.981 | locus YDL074C, strain BRE1, active compounds read low 1.06 | locus YDL101C, strain DUN1, active compounds read low 0.992 | locus YDL185W, strain tfp1, active compounds read low 0.978 | locus YDL192W, strain arf1, active compounds read low 1 | locus YDR001C, strain nth1, active compounds read low 1 | locus YDR069C, strain doa4, active compounds read low 1 | locus YDR101C, strain arx1, active compounds read low 1.04 | locus YDR137W, strain rgp1, active compounds read low 1.04 | locus YDR159W, strain sac3, active compounds read low 0.976 | locus YDR162C, strain NBP2, active compounds read low 1.06 | locus YDR195W, strain ref2 0.951 | locus YDR297W, strain sur2, active compounds read low 0.998 | locus YDR318W, strain mcm21, active compounds read low 1 | locus YDR334W, strain swr1, active compounds read low 0.994 | locus YDR335W, strain msn5, active compounds read low 1 | locus YDR388W, active compounds read low 0.997 | locus YDR392W, strain spt3, active compounds read low 1.01 | locus YDR502C, strain sam2, active compounds read low 0.998 | locus YEL003W, strain gim4, active compounds read low 1.02 | locus YEL037C, strain rad23, active compounds read low 1 | locus YEL061C, strain CIN8 (second series), active compounds read low 1.01 | locus YEL061C, strain CIN8, active compounds read low 1.01 | locus YER015W, strain faa2, active compounds read low 1 | locus YER016W, strain bim1, active compounds read low 0.996 | locus YER110C, active compounds read low 0.991 | locus YER111C, strain swi4, active compounds read low 0.989 | locus YER155C, strain BEM2 (second series), active compounds read low 1.02 | locus YER155C, strain BEM2, active compounds read low 0.989 | locus YER167W, strain BCK2, active compounds read low 1 | locus YFR010W, strain ubp6, active compounds read low 0.999 | locus YGL078C, strain dbp3, active compounds read low 0.969 | locus YGL086W, strain mad1, active compounds read low 1.01 | locus YGL167C, strain pmr1, active compounds read low 0.998 | locus YGL173C, strain kem1, active compounds read low 0.999 | locus YGL227W, strain vid30, active compounds read low 0.988 | locus YGL240W, strain doc1, active compounds read low 0.992 | locus YGL248W, strain PDE1, active compounds read low 0.996 | locus YGL253W, strain hxk2, active compounds read low 1.01 | locus YGR078C, strain PAC10, active compounds read low 1.02 | locus YGR135W, strain pre9, active compounds read low 0.972 | locus YGR252W, strain gcn5, active compounds read low 0.997 | locus YHR013C, strain ard1, active compounds read low 1.01 | locus YHR027C, strain rpn1, active compounds read low 0.988 | locus YHR030C, strain SLT2, active compounds read low 1.01 and 1.05 | locus YHR079C, strain IRE1 (second series), active compounds read low 0.997 | locus YHR079C, strain IRE1, active compounds read low 1.02 | locus YHR094C, strain hxt1, active compounds read low 1 | locus YHR129C, strain ARP1, active compounds read low 0.998 | locus YHR142W, strain chs7, active compounds read low 1.03 | locus YHR200W, strain rpn10, active compounds read low 0.984 | locus YIL066C, strain RNR3, active compounds read low 1 | locus YIL073C, strain SPO22, active compounds read low 1.05 | locus YIL125W, strain kgd1, active compounds read low 1 | locus YIR030C, strain dcg1, active compounds read low 1.01 | locus YJL092W, strain hpr5, active compounds read low 0.995 | locus YJL095W, strain BCK1 (second series), active compounds read low 1 | locus YJL095W, strain BCK1, active compounds read low 0.998 and 1.05 | locus YJL115W, strain asf1, active compounds read low 0.992 | locus YJL129C, strain trk1, active compounds read low 0.989 | locus YJL134W, strain LCB3, active compounds read low 0.997 | locus YJL154C, strain vps35, active compounds read low 0.995 | locus YJL164C, strain tpk1, active compounds read low 1.01 | locus YJL166W, strain qcr8, active compounds read low 1.05 | locus YJL168C, strain set2, active compounds read low 1 | locus YJL187C, strain SWE1 (second series), active compounds read low 0.997 | locus YJL187C, strain SWE1, active compounds read low 1 | locus YJR043C, strain POL32, active compounds read low 1.07
